VP16 counter = inhibits Gal4-VP16 luciferase reporter, ROR gamma counter-screen. Drosophila S2 Gal4-VP16 UAS-luciferase, luminescence, 20 h. Potency, µM (top dose mostly 53.6 µM), inactives show at the top dose activity, negative = inhibition, hits mostly inhibitors. 310,000 tested, 3.5% active;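 note: Gal4-VP16 expression switched on by copper sulfate through the metallothionein promoter; potency is the fitted concentration of half-maximal effect; % is set by controls: 0 for no effect and ±100 for the full control effect; nearly all actives have a fitted effect of over 50% in size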
MCF10A rerep = inducers of DNA re-replication in MCF 10A breast cells; MCF 10A DNA re-replication, Hoechst nuclear intensity, 48 h; Potency, µM (series often up to 46.1 µM), for inactives: at the top dose activity, positive = re-replication, most hits filed as activators; 350,000 tested, 2.9% active; AID 624296; note: potency is the fitted concentration of half-maximal effect; % of control where 0% means no effect; nearly all actives have a fitted effect of over 50% in size
RORgamma inh = inhibitors of mouse ROR gamma transcriptional activity. AID 2551. Potency, µM (top dose mostly 53.6 µM), for inactives: top-dose activity change, negative = inhibition, usual class: inhibitors. 310,000 tested, 5.4% active. P51450. Drosophila S2 Gal4-RORgamma UAS-luciferase reporter, 20 h; note: potency is the fitted concentration of half-maximal effect; % is set by controls: 0 for no effect and ±100 for the full control effect; nearly all actives have a fitted effect of over 60% in size
Target sequence (P51450 whole entry, looked up, the tested form may be a part): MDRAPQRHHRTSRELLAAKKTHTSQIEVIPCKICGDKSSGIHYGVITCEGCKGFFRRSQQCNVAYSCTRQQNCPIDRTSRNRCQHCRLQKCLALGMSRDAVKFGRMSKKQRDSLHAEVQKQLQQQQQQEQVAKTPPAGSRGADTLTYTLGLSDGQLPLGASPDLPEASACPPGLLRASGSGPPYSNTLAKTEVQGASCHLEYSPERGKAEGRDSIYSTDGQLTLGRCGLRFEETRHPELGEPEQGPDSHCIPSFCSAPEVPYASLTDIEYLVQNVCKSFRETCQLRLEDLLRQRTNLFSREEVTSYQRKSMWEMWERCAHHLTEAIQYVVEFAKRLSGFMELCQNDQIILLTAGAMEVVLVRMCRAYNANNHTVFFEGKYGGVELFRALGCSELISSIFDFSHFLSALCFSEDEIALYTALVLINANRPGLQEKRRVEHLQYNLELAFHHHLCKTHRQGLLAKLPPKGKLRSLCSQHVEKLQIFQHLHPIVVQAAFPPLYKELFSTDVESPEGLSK
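Luciferase reporter read in Schneider cells carrying Gal4-RORγ (mouse) and UAS-Photinus luciferase; cells given compound 1 h before 700 uM copper sulfate induction, then incubated 20 h at ambient temperature.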
SW480 rerep = DNA re-replication induction in SW480 cells | SW480 DNA re-replication, Hoechst DNA content imaging, 48 h | 340,000 tested, 1.8% active | Potency, µM (series often up to 46.1 µM), for inactives: at the top dose re-replication activation, usual class: activators | AID 624297; note: potency is the fitted concentration of half-maximal effect; % of control where 0% means no effect; nearly all actives have a fitted effect of over 55% in size
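Image-based DNA-content assay: after two days of treatment, nuclei were labelled with the DNA dye Hoechst and imaged, and hits were compounds raising the count of nuclei showing high fluorescence intensity.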
IL-1B inflam inh = inflammasome signaling inhibition, IL-1 beta readout; THP-1 LPS/ATP IL-1B secretion, AlphaLISA, 16 h; hits give low values; activity change, % at 57.5 µM; 360,000 tested, 4.7% active; AID 743279; in the data active = activity change below about -50%; inconclusive = mostly about -30% to -49%; note: % is set by controls: 0 for no effect and ±100 for the full control effect
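Secreted IL-1B measured by AlphaLISA bead assay after 16 h compound exposure of THP-1 cells; compounds (final up to 57.5 uM) added 1 h before LPS (250 ng/mL) and ATP (1.25 mM) stimulation; lower signal means less secretion.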
* = called active by the depositor; ? = inconclusive; . = no result given; [ ] = another dose, or the depositor's remark. Most compounds without a hit are left out; they make up all but 11% or so of the library. Unless noted, calls come from the whole dose curve; as a rule, active = well fitted curve in the direction sought with a large enough effect; inconclusive = small, poorly fitted or top-dose-only effect, or another doubt; inactive = no such curve, though single readings can be large; an effect the other way counts as inactive or inconclusive.

SMILES	VP16 counter	MCF10A rerep	RORgamma inh	SW480 rerep	IL-1B inflam inh
CC(=O)c1c(C)oc2ccc(NS(=O)(=O)c3ccc(F)cc3C)cc12	13µM*	7%	?	-4%	7
CC1(C)N=C(c2ccccc2)C(=O)N1	0%	7%	-2%	-8%	8
O=C1C(c2ccnc3ccccc23)=C(O)c2ccccc21	?	?	5µM*	-3%	23
CC(=O)Nc1cccc(-c2ccnc3c2CC(C)(C(=O)NCc2ccncc2)O3)c1 (configuration not stated)	.	.	.	.	0
CCCCCCCCCCCCCCCC(=O)Nc1ccn(C2OC(CO)C(O)C2O)c(=O)n1 (configuration not stated)	.	-6%	.	2.6µM*	30
CN(C)c1ccc(CNc2nc3ccccc3s2)cc1	7.9µM*	.	5µM*	.	.
Cn1ncc2c(Nc3ccccc3Cl)nc(Nc3ccccc3Cl)nc21	?	18µM*	-18%	23%	23
N#Cc1ccc(Nc2nc(-c3ccc(O)cc3O)cs2)cc1C(F)(F)F	.	?	.	-44%	-101*
CSCC(=O)Nc1ccc(F)c(Cl)c1	-5%	0%	2%	2%	-6
COc1ncc2nc(C)c(=O)n(C[C@H]3CCCO3)c2n1	3%	.	-8%	.	.
Cc1ccc(/C=N/NC(=O)C(=O)N/N=C/c2ccc(C)o2)o1	-1%	0%	-2%	5%[1.84 µM]	-2
CC(C)CCC[C@@H](C)[C@H]1CC[C@H]2[C@@H]3CC=C4CC(O)CC[C@]4(C)[C@H]3CC[C@]12C (some centres not stated)	3%	.	5%	.	.
C#CCOCCOCCOCCNc1nc(N2CCN(C(=O)CCCCCCCCCCNC(=O)[C@H](CCCCN)n3cc(C[C@@H](C)CC)nn3)CC2)nc(N2CCN(C(=O)CCCCCCCCCCNC(=O)[C@@H]([C@H](C)O)n3cc(C)nn3)CC2)n1	.	12µM*	.	20%[9.22 µM]	?
Cc1ccc(NC(=O)c2sc(Cl)nc2-c2ccccc2)cc1	-17%	?	2%	0%	7
CCCCNC(=O)c1nc(-c2cccs2)oc1-c1ccc(Cl)cc1	.	.	.	.	-5
CCN1CCN(c2nc(Nc3cccc(OC)c3)nc(N)c2[N+](=O)[O-])CC1	0%	28%	-7%	16µM*	-29
CC1CCCCN1S(=O)(=O)c1ccc(C(=O)N(CCCN(C)C)c2nc3ccc(Br)cc3s2)cc1 (configuration not stated)	?	?	?	?	-105*
CCCCCCC(C)n1[nH]c(=O)c2c(C)cc(=O)[nH]c21 (configuration not stated)	4µM*	?	7.1µM*	?	?
CC1C/C(=N/N2C(=O)CSC2=S)CC(C)(C)C1 (configuration not stated)	-8%	0%	10µM*	-1%	28
CSc1ccc(OC2(C)CCN(Cc3ccc4c(c3)OCCO4)C2)cc1 (configuration not stated)	.	.	.	.	-11
COc1ccc(N2CCN(c3cc(C)c4ccc(O)cc4n3)CC2)cc1	1%	11%	37%	-10%	3
O=C(NNc1nc2c(F)cccc2s1)c1cc(=O)c2ccccc2o1	?	?	10µM*	0%	0
COc1ccccc1CCC(=O)Oc1ccccc1C#N	3%	0%	-21%	2%	0
CCNC(=O)C1(C)CCN(C(=O)c2cc(OC)c(OC)c(OC)c2)C1 (configuration not stated)	.	.	.	.	29
O=C(CCc1nnc2n(Cc3ccccc3)c(=O)c3ccccc3n12)NCCN1CCOCC1	0%	1%	-19%	1%	-18
SMILES	VP16 counter	MCF10A rerep	RORgamma inh	SW480 rerep	IL-1B inflam inh
Cc1ccc(OCC(=O)NNc2c3ccccc3nc3ccccc23)cc1	13µM*	?	10µM*	.	-15
Cc1ccc(C)c(NC(=S)N/N=C2\CCc3ccccc32)c1	10µM*	?	7.1µM*	11%	78
COc1ccc(-c2cc(C(=O)NNC3=NCCC3)c3c(C)nn(-c4ccccc4)c3n2)cc1	?	-4%	0.32µM*	3%	0
CN(C)c1ccc(-c2nc(N3CCNCC3)c3ccccc3n2)cc1	-28%	.	?	.	.
CC(C)N(C1=N/C(=C\c2ccco2)C(=O)N1c1ccccc1)C(C)C	14%	7.3µM*	-21%	?	14
S=C(NCCc1ccccc1)NCc1cccc(Cl)c1	-6%	4%	18%	1%	8
O=C(CCN1C(=O)/C(=C/c2ccccc2)SC1=S)Nc1cccnc1	1%	-1%	?	-10%	-7
Cc1ccc(C)c(-n2c(-c3ccco3)n[nH]c2=S)c1	.	7%	.	9%	10
Cc1cc(OCC(=O)OCC(=O)N(C)c2c(N)n(Cc3ccccc3)c(=O)[nH]c2=O)ccc1Cl	.	0%	.	-5%	8
COc1ccc(C2CC(c3ccc4ccccc4c3)=NN2C(=O)COC(=O)C2CCC(=O)N2)cc1 (configuration not stated)	3%	0%	2%	-1%	-69*
CC(C)(C)NC(=O)C(OC(=O)Cn1nnc(-c2ccc(F)cc2)n1)c1ccncc1 (configuration not stated)	-1%	21µM*	-21%[10 µM]	12%	35
O=[N+]([O-])c1cccc(/C=N\N=C2c3ccccc3-c3ccccc32)c1O	20µM*	-36%	10µM*	141%	0
O=C(Cc1ccccc1)NCCC1=CCCCC1	-6%	?	18%	-8%	5
COc1ccc(CNc2nc3ccccc3n2CCN2CCCCC2)c(OC)c1	-22%	19%	13µM*	0%	-100*
Cn1c(N/N=C/c2cc3ccccc3nc2Cl)nc2ccccc21	1.3µM*	?	1.1µM*	?	11
Cc1cc(C)nc(NS(=O)(=O)c2ccc(NC(=O)c3cc4c(=O)n5cccc(C)c5nc4n3C)cc2)n1	-4%	10µM*	-5%	2.1µM*	14
Cn1nc(C(=O)Nc2ccc3c(c2)OCCO3)c2ccccc2c1=O	.	6%	.	-8%	?
O=C(c1ccc([N+](=O)[O-])o1)N1CCOCC1	-4%	-2%	16µM*	-5%	0
O=C1C=C[C@@H](O)[C@H]2[C@@H]3C(=O)N(Cc4ccccc4)C(=O)[C@@H]3CC[C@H]12	-3%[10 µM]	.	2%[10 µM]	.	.
CCc1ccccc1NC(=O)C/C(C)=N/NC(=O)COc1ccccc1C	?	15%	11µM*	-9%	3
CCOC(=O)C(C)Oc1cccc2c(=O)n(CC(=O)NCc3ccc4c(c3)OCO4)ccc12 (configuration not stated)	0%	6.5µM*	8%	4.1µM*	-20
COC(=O)c1sccc1NC(=S)Nc1ccc(OC)cc1	14µM*	-1%	6.3µM*	-1%	-7
CCn1c(C(=O)N2CCc3ccccc3C2)cc2oc3ccccc3c21	-23%	16µM*	-37%	1%	-4

Screening data from PubChem.
